A short description of assay [1]: NCI Yeast Anticancer Drug Screen. Data for the rad50 strain (AID 155).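 Note: 0% = growth of vehicle-only cultures of the same strain.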 The settings on record: S. cerevisiae rad50 strain growth inhibition, hits give high values. An outline of the steps: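 DNA repair mutant yeast, compound exposure, growth read-out; inhibition is taken relative to vehicle.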
Assay [2] in a line: NCI Yeast Anticancer Drug Screen. Data for the mec2-1 strain (AID 157). Particulars: S. cerevisiae mec2-1 strain, hits give high values. An outline of the steps:
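Vehicle-treated cultures served as reference for growth inhibition of compound-exposed mec2-1 yeast.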

Assay [3] is described as follows: NCI Yeast Anticancer Drug Screen. Data for the sgs1 mgt1 strain (AID 161).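 Note: 0% = growth of cultures given vehicle only.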 The settings on record: S. cerevisiae sgs1 mgt1 strain, hits give high values. An outline of the steps: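 Read-out: growth inhibition vs vehicle controls. Cells: mutant yeast strain deficient in DNA damage repair.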
Assay [4] is described as follows: NCI Yeast Anticancer Drug Screen. Data for the cln2 rad14 strain (AID 165).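 Note: 0% = growth equal to vehicle treated cultures.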 Particulars: S. cerevisiae cln2 rad14 strain, hits give high values. The gist of the method: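 Each compound was tested on cln2 rad14 yeast. Inhibition of growth was calculated against vehicle-exposed controls.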
A short description of assay [5]: NCI Yeast Anticancer Drug Screen. Data for the bub3 strain (AID 167). Particulars: S. cerevisiae bub3 mutant strain, hits give high values. An outline of the steps: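 In this screen, a yeast mutant lacking normal mitotic checkpoint function is challenged with compound. Relative growth versus vehicle gives the inhibition value.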
The nature of assay [6]: NCI Yeast Anticancer Drug Screen. Data for the mlh1 rad18 strain (AID 175). Particulars: S. cerevisiae mlh1 rad18 strain growth inhibition, hits give high values. The gist of the method:
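Vehicle-treated cultures served as the reference for growth inhibition in a yeast strain carrying DNA damage repair alterations exposed to each compound.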

The mark [7] stands for this setting: at 5.0 µM (retest, dose inferred, filed as 0.5).
Setting [8] is: at 50.0 µM (retest, dose inferred, filed as 5.0).

The panel holds about 79,000 compounds, 15% with a hit somewhere; the sample as a whole holds those more often. Values without a mark were called inactive. Active and inactive are the calls of the source. Cut-off read from the data, not from the text of the source: active = growth inhibition above about 70%; inactive = the rest.

For the compound `CSCCOC(=O)c1cc(NC(=S)c2ccoc2C)ccc1Cl`, the growth inhibition in assay [1] (setting [7]) is 13%; in assay [1] (setting [8]), 78% (active); in assay [1] (at 50.0 µM), 82.5% (active); in assay [2] (setting [7]), -8%; in assay [2] (setting [8]), 78% (active); in assay [2] (at 50.0 µM), 68.9%. Further, the growth inhibition in assay [3] (setting [7]) was 10%; in assay [3] (setting [8]), 85% (active); in assay [3] (at 50.0 µM), 66.4%; in assay [4] (setting [7]), 14%; in assay [4] (setting [8]), 83% (active); in assay [4] (at 50.0 µM), 67%. Besides, the growth inhibition in assay [5] (setting [7]) was 17%; in assay [5] (setting [8]) it was 88% (active); in assay [5] (at 50.0 µM), 73.9% (active); in assay [6] (setting [7]) it was -7%; in assay [6] (setting [8]) it was 85% (active); in assay [6] (at 50.0 µM), 63%.
Take `C=CCC1=C(C)C(OC(=O)/C=C/c2ccccc2Cl)CC1=O` (stereo not given): the growth inhibition in assay [1] (setting [7]) is 17%; in assay [1] (setting [8]), 81% (active); in assay [1] (at 50.0 µM) it was 86.2% (active); in assay [2] (setting [7]), 0%; in assay [2] (setting [8]), 88% (active); in assay [2] (at 50.0 µM), 85.1% (active). Also, the growth inhibition is 13% in assay [3] (setting [7]); 88% (active) in assay [3] (setting [8]); 72.2% (active) in assay [3] (at 50.0 µM); -6% in assay [4] (setting [7]); 89% (active) in assay [4] (setting [8]); 69% in assay [4] (at 50.0 µM). Further, the growth inhibition was 3% in assay [5] (setting [7]); 90% (active) in assay [5] (setting [8]); 95.4% (active) in assay [5] (at 50.0 µM); 8% in assay [6] (setting [7]); 89% (active) in assay [6] (setting [8]); 84.3% (active) in assay [6] (at 50.0 µM).
Take `Cc1c2ccccc2c(CCl)c2ccc3ccccc3c12`: the growth inhibition in assay [1] (setting [7]) was 99% (active); in assay [1] (setting [8]), 98% (active); in assay [1] (at 50.0 µM), 97.7% (active); in assay [2] (setting [7]), 100% (active); in assay [2] (setting [8]) it was 99% (active); in assay [2] (at 50.0 µM), 97.2% (active). The growth inhibition in assay [3] (setting [7]) is 100% (active); in assay [3] (setting [8]), 99% (active); in assay [3] (at 50.0 µM), 98.3% (active); in assay [4] (setting [7]), 99% (active); in assay [4] (setting [8]), 99% (active); in assay [4] (at 50.0 µM) it was 97.5% (active). Also, the growth inhibition in assay [5] (setting [7]) was 99% (active); in assay [5] (setting [8]), 99% (active); in assay [5] (at 50.0 µM), 98.8% (active); in assay [6] (setting [7]), 100% (active); in assay [6] (setting [8]), 99% (active); in assay [6] (at 50.0 µM), 96.8% (active).
Take `COc1ccc2cc(Br)ccc2c1`: the growth inhibition in assay [1] (setting [7]) was 4%; in assay [1] (setting [8]) it was -25%; in assay [1] (at 50.0 µM), 10.3%; in assay [2] (setting [7]), 6%; in assay [2] (setting [8]), -2%; in assay [2] (at 50.0 µM), 5.1%. In addition, the growth inhibition was 2% in assay [3] (setting [7]); 1% in assay [3] (setting [8]); 9.85% in assay [3] (at 50.0 µM); 8% in assay [4] (setting [7]); -2% in assay [4] (setting [8]); -10.4% in assay [4] (at 50.0 µM). The growth inhibition in assay [5] (setting [7]) was 32%; in assay [5] (setting [8]) it was 6%; in assay [5] (at 50.0 µM), -0.55%; in assay [6] (setting [7]), 4%; in assay [6] (setting [8]), -2%; in assay [6] (at 50.0 µM), 17.2%.
In the case of `O=C(/C=C(\OB(F)F)c1ccccc1)c1ccccc1`, the growth inhibition is -2% in assay [1] (setting [7]); -4% in assay [1] (setting [8]); 100% (active) in assay [1] (at 50.0 µM); -18% in assay [2] (setting [7]); -19% in assay [2] (setting [8]); 98.9% (active) in assay [2] (at 50.0 µM). The growth inhibition is -4% in assay [3] (setting [7]); 2% in assay [3] (setting [8]); 97.4% (active) in assay [3] (at 50.0 µM); -8% in assay [4] (setting [7]); 4% in assay [4] (setting [8]); 98.4% (active) in assay [4] (at 50.0 µM). The growth inhibition in assay [5] (setting [7]) is 2%; in assay [5] (setting [8]), -1%; in assay [5] (at 50.0 µM), 98.2% (active); in assay [6] (setting [7]) it was 1%; in assay [6] (setting [8]), -13%; in assay [6] (at 50.0 µM), 97.9% (active).
As for `CN(C)CC1CCCCCCCCCCCCC(CN(C)C)C1=O` (stereo not given), the growth inhibition is -18% in assay [1] (setting [7]); 42% in assay [1] (setting [8]); 83.7% (active) in assay [1] (at 50.0 µM); -6% in assay [2] (setting [7]); 22% in assay [2] (setting [8]); 77.8% (active) in assay [2] (at 50.0 µM). Also, the growth inhibition in assay [3] (setting [7]) is -15%; in assay [3] (setting [8]), 57%; in assay [3] (at 50.0 µM) it was 95.5% (active); in assay [4] (setting [7]) it was -23%; in assay [4] (setting [8]), 20%; in assay [4] (at 50.0 µM) it was 72.2% (active). Further, the growth inhibition in assay [5] (setting [7]) is -15%; in assay [5] (setting [8]), 46%; in assay [5] (at 50.0 µM), 88% (active); in assay [6] (setting [7]), -13%; in assay [6] (setting [8]), 87% (active); in assay [6] (at 50.0 µM), 39%.
For `O=C(NC(c1ccccc1)N1CCOCC1)c1ccccc1` (stereo not given), the growth inhibition is 2% in assay [1] (setting [7]); -1% in assay [1] (setting [8]); 99% (active) in assay [1] (at 50.0 µM); -7% in assay [2] (setting [7]); 7% in assay [2] (setting [8]); 95.6% (active) in assay [2] (at 50.0 µM). For the same compound, the growth inhibition is 0% in assay [3] (setting [7]); -3% in assay [3] (setting [8]); 96.3% (active) in assay [3] (at 50.0 µM); -2% in assay [4] (setting [7]); 3% in assay [4] (setting [8]); 76.9% (active) in assay [4] (at 50.0 µM). For the same compound, the growth inhibition in assay [5] (setting [7]) is -3%; in assay [5] (setting [8]), -2%; in assay [5] (at 50.0 µM) it was 83.4% (active); in assay [6] (setting [7]), -9%; in assay [6] (setting [8]) it was -1%; in assay [6] (at 50.0 µM) it was 98.8% (active).
Turning to `N#CC(C(=O)C(=O)NC1C2CC3CC(C2)CC1C3)c1c(Cl)cccc1Cl` (stereo not given), the growth inhibition in assay [1] (setting [7]) was 1%; in assay [1] (setting [8]) it was 7%; in assay [1] (at 50.0 µM), 31.7%; in assay [2] (setting [7]), -4%; in assay [2] (setting [8]) it was -32%; in assay [2] (at 50.0 µM), 19.8%. Further, the growth inhibition in assay [3] (setting [7]) is -1%; in assay [3] (setting [8]), 3%; in assay [3] (at 50.0 µM), 21.2%; in assay [4] (setting [7]), 3%; in assay [4] (setting [8]), 5%; in assay [4] (at 50.0 µM), 28.6%. Besides, the growth inhibition in assay [5] (setting [7]) was -1%; in assay [5] (setting [8]), 5%; in assay [5] (at 50.0 µM) it was 0.45%; in assay [6] (setting [7]) it was -1%; in assay [6] (setting [8]), 5%; in assay [6] (at 50.0 µM), 30.6%.
For `O=C(Nc1ccc(Cl)c(Cl)c1)Nc1cc(Cl)ccc1Oc1ccc(Cl)cc1S(=O)(=O)O`, the growth inhibition was 52% in assay [1] (setting [7]); 97% (active) in assay [1] (setting [8]); 90.5% (active) in assay [1] (at 50.0 µM); 32% in assay [2] (setting [7]); 99% (active) in assay [2] (setting [8]); 93.5% (active) in assay [2] (at 50.0 µM). Besides, the growth inhibition in assay [3] (setting [7]) was 55%; in assay [3] (setting [8]) it was 99% (active); in assay [3] (at 50.0 µM), 93.6% (active); in assay [4] (setting [7]), 35%; in assay [4] (setting [8]) it was 99% (active); in assay [4] (at 50.0 µM) it was 92.2% (active). The growth inhibition in assay [5] (setting [7]) was 43%; in assay [5] (setting [8]), 99% (active); in assay [5] (at 50.0 µM) it was 92.5% (active); in assay [6] (setting [7]) it was 61%; in assay [6] (setting [8]), 98% (active); in assay [6] (at 50.0 µM) it was 91% (active).
Regarding `Clc1c(Cl)c(Cl)c(SC2C3CC4C(C3)C42)c(Cl)c1Cl` (stereo not given), the growth inhibition in assay [1] (setting [7]) is 31%; in assay [1] (setting [8]) it was 98% (active); in assay [1] (at 50.0 µM) it was 98.3% (active); in assay [2] (setting [7]) it was 23%; in assay [2] (setting [8]), 99% (active); in assay [2] (at 50.0 µM), 98.8% (active). For the same compound, the growth inhibition in assay [3] (setting [7]) was 27%; in assay [3] (setting [8]) it was 97% (active); in assay [3] (at 50.0 µM) it was 98.8% (active); in assay [4] (setting [7]) it was 12%; in assay [4] (setting [8]), 97% (active); in assay [4] (at 50.0 µM), 97.9% (active). The growth inhibition in assay [5] (setting [7]) was 7%; in assay [5] (setting [8]) it was 91% (active); in assay [5] (at 50.0 µM) it was 98% (active); in assay [6] (setting [7]), 21%; in assay [6] (setting [8]) it was 97% (active); in assay [6] (at 50.0 µM) it was 98.4% (active).

For the origin of these results see PubChem BioAssay (NCI).
